These results are taken from PubChem BioAssay AID738 (SRMLSC, 2007).

In all, about 98,000 compounds went through this assay and about 4,900 (5%) were called active. The sample holds actives, similar compounds and a random draw of the others, so the mix is not that of the screen. No stated cut-off is given here; in the data, active means inhibition above about 30%; inactive means the rest.

The nature of this experiment: yeast control strain growth suppression – counter-screen for post-Golgi transport modulator project, primary screen (AID 738). Conditions: efflux-deficient yeast background strain, growth absorbance A615, 16 h; at 10 µM; stronger effect = higher value.
What is called inhibition is the relative decrease from the control value, in per cent. Take `COc1ccccc1N1CCN(C(=O)CN(Cc2ccc(Cl)cc2)S(C)(=O)=O)CC1`: the inhibition is 1.33% (inactive).
The figure for `CC1=CC(C)(C)N(C(=O)CSc2nnc(-c3ccccc3)o2)c2ccc(C)cc21` is 72.6% (active).
Regarding `O=C(Nc1ccc2c(c1)OCCO2)c1ccncc1`, the inhibition is 31.6% (active).
`O=C(Nc1ccccc1)c1ccccc1NC(=O)C(F)(F)F`: the inhibition is 10.5% (inactive).
As for `Cc1ccc(S(=O)(=O)N(CC(=O)N2CCc3ccccc3C2)c2cccc(Cl)c2)cc1`, the figure is 53.7% (active).
As for `O=C(Nc1ccccc1N1CCCCC1)c1ccc2nccnc2c1`, the figure is 16.6% (inactive).
The figure for `O=C(O)c1ccccc1-c1ccccc1C(=O)Nc1cccc2ccccc12` is 9.42% (inactive).
With `CSCc1cc(N2CCOCC2)nc(SCc2ccc(Cl)cc2Cl)n1`, the inhibition is 7.94% (inactive).
In the case of `CCCSc1nc2c(c(=O)n(C)c(=O)n2C)n1Cc1ccc(C)cc1`, the inhibition was 51.8% (active).
Consider `COc1ccc(C(=O)c2c(C)oc3cc([N+](=O)[O-])c(O)c([N+](=O)[O-])c23)cc1`, for which the inhibition was 15% (inactive).
The figure for `Cc1ccccc1OC/C(O)=C(\C#N)c1nc2ccccc2[nH]1` is 48.1% (active); for `Cc1nc(-c2ccccc2)sc1-c1nc(-c2ccccc2)ncc1S(=O)(=O)c1ccccc1` it is 12% (inactive).
As for `O=C(/C=C/c1cccs1)c1cc(Cl)ccc1OC(=O)N1CCOCC1`, the figure is 16.3% (inactive).
As for `Cc1nn(C)cc1/C=C1\CCC/C(=C\c2cn(C)nc2C)C1=O`, the figure is 12.9% (inactive).
`c1ccc(-c2cn3cccnc3n2)cc1`: the inhibition is 10% (inactive).
As for `COc1cc(-c2nn3c(-c4cccc(C)c4)nnc3s2)cc(OC)c1OC`, the figure is 26.7% (inactive); as for `Cc1ccccc1N/N=C/c1ccc(N2CCOCC2)cc1`, 20% (inactive).
Regarding `O=C(Cn1nnc(-c2ccccc2)n1)NCc1ccc2c(c1)OCO2`, the inhibition is 2.85% (inactive).
As for `O=C(Nc1ccccc1)O/N=C1\CCCCC1c1ccc([N+](=O)[O-])cc1[N+](=O)[O-]` (stereo not given), the figure is 47.9% (active); as for `CCN(CC)CC(=O)c1c[nH]c2ccc(OC)cc12`, 15.9% (inactive); as for `Nc1nc(Br)c2ccccc2c1-c1ccc(F)cc1`, 11.8% (inactive).
As for `COCCNS(=O)(=O)c1cc(Br)ccc1OC`, the figure is 2.48% (inactive); as for `CC1=NN(C(=O)Cc2ccc(C)cc2)C(O)(c2cccnc2)C1` (stereo not given), 4.82% (inactive); as for `Cc1cc(C)n(-c2c(F)c(F)c(COC(=O)c3ccccc3)c(F)c2F)n1`, 25.1% (inactive).
As for `Cc1ccc(NC(=O)CN2CCc3ccccc3C2)cc1`, the figure is 8.09% (inactive); as for `Cc1ccc(C(=O)Nc2ccc3c(c2)OCO3)cc1S(=O)(=O)N1CCCCC1`, 16.4% (inactive).
As to `Cc1nn2c(c1-c1ccccc1)N=C(c1ccco1)CC2c1ccccc1` (stereo not given), the inhibition is 32.2% (active).
Consider `CN1CC(c2ccccc2)C2(COc3ccccc3C2=O)C12C(=O)Nc1ccccc12` (stereo not given), for which the inhibition was 32.5% (active).
Turning to `O=C(Cn1cnc2c(cnn2-c2ccccc2)c1=O)NCc1ccccc1`, the inhibition is 2.17% (inactive).
As for `CCCCSc1[nH]c(=O)c(C(=O)OCC)cc1C#N`, the figure is -5.6% (inactive); as for `CCOC(=O)c1[nH]c2ccc(OC)cc2c1NC(=O)CCN1CCN(Cc2ccccc2)CC1`, 1.92% (inactive); as for `Cn1nc(-c2ccccc2)c(-c2nc(-c3ccc(Cl)cc3)no2)c1Cl`, -5.95% (inactive).
The figure for `O=C(Nc1ncc2c(n1)-c1ccccc1OC2)c1ccc(Cl)cc1` is 22.5% (inactive); for `Cc1cc(C)c2c3c(sc2n1)C(c1ccccc1)C(C#N)=C(N)O3` (stereo not given) it is 72.8% (active); for `CC(Cc1cccs1)NC(=O)NC1CCCCC1` (stereo not given) it is 4.21% (inactive).
As for `C=CCn1c(SCCOc2ccc(OC)cc2)nnc1C(NC(=O)c1ccc(OC)cc1)C(C)C` (stereo not given), the figure is 10.1% (inactive).
As for `Cc1cc(C)c(C#N)c(SCc2[nH]nc3c2C(c2ccccc2)C(C#N)=C(N)O3)n1` (stereo not given), the inhibition was -0.29% (inactive).
As for `COCCn1nnnc1C(c1ccccc1Cl)N1CCN(c2ccccc2OC)CC1` (stereo not given), the figure is 3.75% (inactive).
As for `C=CCNC(=S)NNc1ncnc2sc3c(c12)CC(C)(C)OC3`, the figure is 0% (inactive); as for `CCOc1ccc(-c2cn(S(=O)(=O)c3cccc4nsnc34)nc2N)cc1`, 53.9% (active).
As for `Cc1ccc(S(=O)(=O)Nc2nc3ccccc3nc2N2CCc3ccccc3C2)cc1`, the figure is 19.2% (inactive).
For the compound `CCOC(=O)N1CCN(CC(=O)Nc2cc(C)nn2-c2nc3ccccc3s2)CC1`, the inhibition is 42% (active).
The figure for `CN(C(=O)CSc1nnc(N)s1)c1c(N)n(Cc2ccccc2)c(=O)[nH]c1=O` is 7.66% (inactive).
For `O=C(c1ccccc1)C(Cn1cncn1)C(Sc1ccccc1)c1ccccc1` (stereo not given), the inhibition is 26.1% (inactive).
With `COC(=O)c1cc(OC)c(OC)cc1NC(=O)CSc1ccc(C)cc1`, the inhibition is 4.16% (inactive).
The figure for `Cc1cc(C)nc(SC(C)C(=O)N/N=C/c2cccs2)n1` (stereo not given) is 6.8% (inactive); for `CCn1c(SCC(=O)Nc2ccccc2F)nc2c(c1=O)SC(C)C2` (stereo not given) it is 103% (active).
Take `COc1cc(C(O)c2nc3ccccc3n2C)cc(OC)c1OC` (stereo not given): the inhibition was 41.1% (active).
As for `CON(C)S(=O)(=O)c1ccc2c(c1)NC(=O)C1CCCN21` (stereo not given), the figure is -2.22% (inactive); as for `COc1ccccc1CNC(=O)c1ccc(SC)cc1OC`, 17.5% (inactive).
As for `CCC1(CC)NC(=O)N(CC(=O)OCC(=O)Nc2ccc(C(F)(F)F)cc2)C1=O`, the figure is 5.34% (inactive).
The figure for `Cc1ccc(C(=O)OC2=CC(=O)CC(C)(C)C2)cc1` is -1.57% (inactive); for `CCc1ccc(CNC(=O)CCc2nc(-c3cccs3)no2)cc1` it is 7.1% (inactive); for `CCOc1cc2[nH]c(=S)n(CCCN3CCCC3=O)c(=O)c2cc1OCC` it is 35.1% (active).
As to `CCOC(=O)c1nc(N)sc1C(=O)OCC`, the inhibition was -8.73% (inactive).
The figure for `COC(=O)c1cc(OC)ccc1-c1ccc(OC)cc1` is 18.8% (inactive); for `Cc1ccccc1OCC(=O)NCC(=O)OCC(=O)c1ccc2ccccc2c1` it is 6.76% (inactive).
As for `CCCCCCC(=O)Nc1nc(C)c(-c2csc(Nc3cc(Cl)ccc3OC)n2)s1`, the figure is 0.3% (inactive); as for `CCOC(=O)c1nn(-c2cccc(C)c2)cc1C(=O)c1ccccc1`, 12.9% (inactive); as for `CC(C)Cn1c(CN(Cc2ccccc2)Cc2ccccc2)nc2c1c(=O)n(C)c(=O)n2C`, 33.1% (active).
The figure for `CC(CNc1ccc([N+](=O)[O-])cc1)NC(=O)c1ccccc1Br` (stereo not given) is 1.54% (inactive).
With `COc1ccc(SCc2noc(C(=O)NCC3CCCO3)c2C(=O)O)cc1` (stereo not given), the inhibition is 0.46% (inactive).
Take `O=C(CC(O)(C(F)(F)F)C(F)(F)F)Nc1ccc(Cl)c(Cl)c1`: the inhibition is 96.9% (active).
As for `CCCCNC(=O)C(=O)c1ccccc1NC(C)=O`, the figure is 7.01% (inactive).
As for `COc1ccc(NC(=O)Nc2ccc3nc(C)c(C)nc3c2)cc1`, the figure is 8.79% (inactive).
